Hits are enriched below; roughly 1.8% of the tested compounds scored in any of these assays.
PriA SSB inh: inhibitors of Klebsiella pneumoniae PriA binding to SSB C-terminal tail, primary screen, biochemical, AlphaScreen; PriA–SSB C-terminal tail interaction (Klebsiella pneumoniae); AlphaScreen SSBct-PriA binding, biotinylated peptide; inhibition, % at 33 µM; hit rate 0.6% among 430,000; in the data active = inhibition mostly above about 37%, no sharp cut-off; inactive = mostly below about 20%
PrPC TRFRET: inhibitors of human cell surface prion protein PrPC, primary screen, cell-based, TR-FRET. inhibition, % at 13.8 µM. hit rate 0.43% among 370,000. Major prion protein (Homo sapiens), P04156. AID 720596, 2013. TR-FRET read-out; in the data active = inhibition above about 24%
PrP 5UTR inh: inhibition of PrP 5' UTR reporter expression | cell-based PrP 5' UTR mRNA reporter, plate reader | inhibition, % (no concentration beside the values) | hit rate 0.35% among 340,000; in the data active = inhibition above about 52%
MazF activator: activators of E. coli MazEF toxin-antitoxin RNase, primary screen, biochemical, fluorescence, uHTS; hit rate 0.32% among 350,000; FAM/BHQ RNA-DNA oligo cleavage fluorescence, 5 h; activation, % at 20 µM; in the data active = activation above about 50%
PfHsp40 rescue: rescue of yeast from PfHsp40 toxicity, primary screen, S. cerevisiae, ATP luminescence; S. cerevisiae expressing PfHsp40, growth rescue; growth rescue, % at 12.5 µM; hit rate 0.68% among 340,000; in the data active = growth rescue above about 28%, passing the limit was not always enough;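 also: yeast W303a lacking pdr1 and pdr3 grown in galactose medium; growth measured after three days at 30 °C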
PrPC TRFRET cf: confirmation of inhibitors of cell surface human prion protein, confirmation, cell-based, TR-FRET; AID 743200, 2013; inhibition, % at 13.8 µM; hit rate 65% among 1,500; shares compounds with PrPC TRFRET; cell surface PrPC level; in the data active = inhibition above about 25%
LD9 tox: cytotoxicity in LD9 cells, cytotoxicity control for cell surface PrPc inhibitor project, cell-based, luminescence, high throughput. shares compounds with PrPC TRFRET. luminescence viability. inhibition, % at 13.8 µM. hit rate 29% among 1,500. AID 743201, 2013; in the data active = inhibition above about 9.5%
Hits are given with their value; . = inactive; / = no result shown.

SMILES	PriA SSB inh	PrPC TRFRET	PrP 5UTR inh	MazF activator	PfHsp40 rescue	PrPC TRFRET cf	LD9 tox
CS(=O)(=O)Cc1ccc(C(=O)Nc2nc(-c3ccccn3)cs2)cc1	.	/	/	/	/	/	/
O=[N+]([O-])c1c(Nc2cccc(O)c2)cc(Cl)c2nonc12	.	84.6	.	.	.	92.3	98.5
O=C(O)CSc1ncnc2scc(-c3ccc(Br)cc3)c12	.	27	.	.	.	.	.
CC1=CC(=NOS(=O)(=O)c2ccccc2)C(C(C)C)=CC1=O	.	/	/	/	/	/	/
COCCCN1C(=O)C(=O)/C(=C(/O)c2ccc(OCC(C)C)cc2C)C1c1cccnc1 (centres undefined)	/	25.7	.	.	.	36.4	.
CC(C)Cn1c(-c2cccs2)nc2nc3ccccc3nc21	.	.	.	.	.	/	/
Cc1ccc(C(CNC(=O)c2ccc(Br)o2)N2CCN(C)CC2)cc1 (centres undefined)	.	.	.	.	.	/	/
CCOC(=S)NC(=O)c1sc2ccccc2c1Cl	.	45	/	.	.	34	.
O=C(O)c1cccnc1SCc1ccc([N+](=O)[O-])cc1	.	.	.	.	.	/	/
COC(=O)C12C=C3CC(C)=C3C(=O)N1Cc1[nH]c3ccccc3c1C2 (centres undefined)	/	.	/	/	/	/	/
CN1CCc2c(sc3c2c(=O)n(-c2ccc(Cl)cc2)c2nncn32)C1	.	.	.	.	.	/	/
O=c1[nH]c2cc3c(cc2cc1CN(CC1CCCO1)S(=O)(=O)c1ccccc1)OCCO3 (centres undefined)	.	54.6	.	.	.	.	.
COc1ccc(C(=O)Nc2ccc(NC(=O)c3cc(OC)c(OC)c(OC)c3)cn2)cc1	.	43	.	.	.	38	.
CC(=NCc1cccnc1)c1c(O)n(-c2ccc(C)cc2)c(=O)[nH]c1=O	.	85	.	.	.	65	.
CC(=O)NC(c1ccc(Cl)cc1Cl)c1ccc2cccnc2c1O (centres undefined)	.	31.7	.	.	444.6	34.9	30.7
CCOc1ccc2[nH]c(=O)c(CN(Cc3cccnc3)C(=O)Nc3ccccc3OC)cc2c1	.	.	.	.	.	/	/
Cc1cc(SC(C)C(=O)O)nc2ccccc12 (centres undefined)	.	46.4	.	.	.	75.5	.
O=C(NN=Cc1ccc(O)cc1)c1cc(-c2ccc(Cl)cc2)n[nH]1	/	26.3	/	/	/	32.1	.
CCCN(CC(=O)Nc1ccccc1C)C(=O)c1cn2ccccc2n1	.	.	.	.	.	/	/
CCC1=Nc2cc(C(=O)NCCN3CCOCC3)ccc2Sc2ccc(C)cc21	.	.	.	.	.	/	/
Cc1cccc2sc(N(CCCn3ccnc3)C(=O)c3ccc(Cl)s3)nc12	.	/	/	/	/	/	/
CC(N)c1csc(Nc2ccc(C(=O)c3ccccc3)cc2)n1 (centres undefined)	/	.	/	/	/	/	/
COc1cccc(N2CC(O)=C(c3nc4ccccc4s3)C2=N)c1	.	91.7	.	.	.	88.1	.
NC(=O)c1ccc2c(=O)n3c(-c4cc(Cl)c(N)c(Cl)c4)csc3nc2c1	.	32	.	.	.	.	.
CCS(=O)(=O)c1ncc(Cl)c(C(=O)Nc2ccc(S(=O)(=O)N(C)c3ccccc3)cc2)n1	.	89	.	.	.	102	97
SMILES	PriA SSB inh	PrPC TRFRET	PrP 5UTR inh	MazF activator	PfHsp40 rescue	PrPC TRFRET cf	LD9 tox
O=C(O)CSc1ncnc2scc(-c3ccccc3)c12	.	48	.	.	.	72	.
Cc1c(Cl)cccc1NC(=O)c1nc(C)n(-c2cc(OC(C)C)c(Cl)cc2Cl)n1	.	.	.	.	.	/	/
COc1ccc(OC)c(C2C(C(N)=O)=C(C)Nc3nc(-c4cccc(Cl)c4)nn32)c1 (centres undefined)	.	42.4	.	.	.	33.8	.
Cc1cc(C)c(S(=O)(=O)NCc2cccnc2)c(C)c1	.	45.6	.	.	.	35.5	.
COC(=O)CSc1cnc2ccccc2n1	.	.	.	.	.	/	/
Cc1cc(C)c(NC(=O)COC(=O)c2cccc3c2C(=O)c2ccccc2C3=O)c(C)c1	.	.	.	.	.	/	/
O=c1nc(NCc2ccco2)ccn1-c1nc(-c2ccccc2)sc1-c1ccccc1	.	/	/	/	/	/	/
O=C(c1ccc(F)cc1Cl)N1CCC(S(=O)(=O)c2ccc(F)cc2)CC1	.	/	/	/	/	/	/
COc1ccc(/C=N/NC(=O)Cn2c(Cc3ccc(OC)c(OC)c3)nc3ccccc32)cc1	/	.	.	.	.	/	/
CCN(CC)c1ncnc2ccc(Br)cc12	.	39.2	.	.	.	41.5	.
O=c1[nH]c(CN2CCN(c3ccc(O)cc3)CC2)nc2scc(-c3ccc(Cl)cc3)c12	.	25.5	.	.	.	38.6	12.9
COc1cc(NS(C)(=O)=O)c2ncccc2c1	.	/	/	/	/	/	/
O=C(Nc1nc(-c2ccccn2)cs1)c1cc2c(s1)CCCC2	.	/	/	/	/	/	/
O=C(NNc1ccccc1)OCc1ccccc1	/	25	/	.	/	.	.
CCN(CC)C(=O)CSc1nc(N)c(C#N)c(-c2cccs2)c1C#N	.	62.7	.	.	.	.	.
COc1cc(/C=N/NC(=O)c2cccc3ccccc23)cc(OC)c1OC	/	.	.	.	.	/	/
COc1ccccc1-n1c(=O)[nH]c2c(C(N)=O)nc(C3CCCCC3)nc21	.	.	.	.	.	/	/
Cc1ccc(CN(CC(=O)NCc2ccccn2)S(=O)(=O)c2ccccc2)cc1	.	.	.	.	.	/	/
CCOc1ccc(NC(=O)CN(C)C(=O)CCc2ccccc2Cl)cc1OCC	.	.	.	.	.	/	/
O=C(NNc1ccc(-c2csnn2)cc1)c1cc(Cl)cc(Cl)c1	.	27	/	.	/	32	.
N/C(=N\OC(=O)Cc1ccccc1)c1ccccn1	/	.	.	.	.	/	/
CN(CC(=O)Nc1ccccc1Cl)C(=O)C1CCN(S(=O)(=O)c2ccc3c(c2)OCCO3)CC1	.	.	.	.	.	/	/
COCCCn1c(SCC(=O)c2c(N)n(C3CC3)c(=O)[nH]c2=O)nnc1-c1ccccc1Cl	/	.	/	.	/	/	/
O=S(=O)(/N=C(/Nc1ccccn1)c1ccc(Cl)cc1)c1ccc(Cl)cc1	/	.	.	.	.	/	/
COc1ccc(CCNC(=O)C2CC(=O)N(c3ccc(C)cc3)C2)cc1 (centres undefined)	.	.	.	.	.	/	/
CCCN(C(=O)C(=O)Nc1ccc2nc3n(c(=O)c2c1)CCCCC3)c1ccc(OCC)cc1	.	30.8	.	.	.	.	.
CCC(C)NC(=O)c1ccccc1NC(=O)Nc1ccccc1 (centres undefined)	.	.	.	.	.	/	/

Screening data: PubChem BioAssay, several laboratories
